The nature of experiment [1]: Cell Viability - LYMP2-020 (AID 986).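 Note: series mostly up to about 92 µM; cells exposed to compound for 24 h at 37 °C; plate controls were DMSO only for no effect and tetraoctylammonium bromide at 92 µM for full effect; nearly all actives have a fitted effect of over 55% in size.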 In outline: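 Acute cytotoxicity in a human lymphoblastoid line is scored as a concentration-dependent fall in cellular ATP after 24 hr at 37 C in complete medium. The positive control is tetraoctylammonium bromide, and potency is given as Hill-fit AC50.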
Experiment [2] in a line: Cell Viability - LYMP2-022 (AID 987).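 Note: cells exposed to compound for 24 hr; 0% = DMSO alone and full effect = tetraoctylammonium bromide at 92 µM; nearly all actives have a fitted effect of over 55% in size.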 In outline:
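Acute toxicity in a human lymphoblastoid line is scored as decreased intracellular ATP after 24 hr compound treatment at 37 C. ATP is measured by CellTiter-Glo luminescence; curves are fitted with the Hill equation to give AC50.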

Experiment [3] is described as follows: Cell Viability - LYMP2-026 (AID 989).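 Note: cells exposed to compound for 24 h at 37 °C; % is set by controls: 0 for no effect and ±100 for the full control effect; nearly all actives have a fitted effect of over 50% in size.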 In outline:
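Concentration-dependent loss of intracellular ATP in human lymphoblastoid cells after 24 hr at 37 C, quantified by luciferase luminescence. AC50 derived from standard Hill equation.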

A short description of experiment [4]: Cell Viability - LYMP1-002 - Assay at 24 hr (AID 993). Note: % is set by controls: 0 for no effect and ±100 for the full control effect. An outline of the steps: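 qHTS, LYMP1-002 lymphoblastoid, 24 h cpd, 37 C, CellTiter-Glo ATP luminescence; AC50 via Hill eq.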
The nature of experiment [5]: Cell Viability - LYMP1-002 - Assay at 40 hr (AID 994).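 Note: 0% = DMSO only and full inhibition = 92 µM tetraoctylammonium bromide; nearly all actives have a fitted effect of over 60% in size.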 An outline of the steps:
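Viability in the human lymphoblastoid line was measured as intracellular ATP via CellTiter-Glo after 40 hr compound exposure. Tetraoctylammonium bromide served as positive control.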

The nature of experiment [6]: qHTS Assay for Identification of Small Molecule Inducers of Hypoxia Response (AID 2120; active = well fitted curve in the direction sought with a large enough effect in the signal ratio, with a control signal flat, not every such curve was filed as active; the % refers to the signal ratio; note: 0% is about no effect). An outline of the steps: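 Induction of beta-lactamase reporter activity was measured in CellSensor HRE-bla ME-180 cells after 17 h compound treatment at 37 degrees C, using CCF4 substrate and the 460nm/530nm emission ratio to derive AC50 values.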
The target of experiment [7] is Estrogen receptor (Homo sapiens) (UniProt P03372). As to the kind of experiment: qHTS assay for small molecule antagonists of estrogen receptor alpha signaling (AID 588513; active = well fitted curve in the direction sought with a large enough effect in the signal ratio, with a control signal flat, not every such curve was filed as active; the % refers to the signal ratio; note: % is set by controls: 0 for no effect and ±100 for the full control effect). An outline of the steps:
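Fluorescence from CCF4 substrate after 2 h at room temperature gave reporter activity; cells had been exposed to compound and 0.5nM 17-beta-estradiol for 18 h at 37 C. Hill-equation fitting yielded IC50 and maximal response.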
(In qHTS, concentration-response curves come from the screen itself.)

Experiment [8] has the same target. As to the kind of experiment: qHTS assay for small molecule agonists of estrogen receptor alpha signaling (AID 588514; calls by dose curve;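 note: 0% = vehicle only and 100% = reference agonist; nearly all actives have a fitted effect of over 70% in size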). An outline of the steps: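 Reporter-gene assay. […] controls beta-lactamase in HEK 293 GripTite cells; after 18 hrs with compound, CCF4 substrate is added for 2 hrs and fluorescence is read.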
In experiment [9] the target is Glucocorticoid receptor (Homo sapiens) (UniProt P04150). As to the kind of experiment: qHTS assay for small molecule agonists of glucocorticoid receptor signaling (AID 588532; active = well fitted curve in the direction sought with a large enough effect in the signal ratio, with a control signal flat; the % refers to the signal ratio;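 note: 100% = dexamethasone at 0.1 µM and 0% = DMSO only wells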). The settings on record: HeLa MMTV-bla, beta-lactamase ratio, agonist, 18 h; stronger effect = higher value; percent of dexamethasone control, DMSO zero. In outline: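 HeLa GRE-bla reporter cells; 18 h compound exposure at 37 C; 2 h CCF4 loading at room temperature; fluorescence at 460 and 530 nm; EC50 by Hill equation.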
Glucocorticoid receptor (Homo sapiens), sequence (P04150 whole entry, looked up): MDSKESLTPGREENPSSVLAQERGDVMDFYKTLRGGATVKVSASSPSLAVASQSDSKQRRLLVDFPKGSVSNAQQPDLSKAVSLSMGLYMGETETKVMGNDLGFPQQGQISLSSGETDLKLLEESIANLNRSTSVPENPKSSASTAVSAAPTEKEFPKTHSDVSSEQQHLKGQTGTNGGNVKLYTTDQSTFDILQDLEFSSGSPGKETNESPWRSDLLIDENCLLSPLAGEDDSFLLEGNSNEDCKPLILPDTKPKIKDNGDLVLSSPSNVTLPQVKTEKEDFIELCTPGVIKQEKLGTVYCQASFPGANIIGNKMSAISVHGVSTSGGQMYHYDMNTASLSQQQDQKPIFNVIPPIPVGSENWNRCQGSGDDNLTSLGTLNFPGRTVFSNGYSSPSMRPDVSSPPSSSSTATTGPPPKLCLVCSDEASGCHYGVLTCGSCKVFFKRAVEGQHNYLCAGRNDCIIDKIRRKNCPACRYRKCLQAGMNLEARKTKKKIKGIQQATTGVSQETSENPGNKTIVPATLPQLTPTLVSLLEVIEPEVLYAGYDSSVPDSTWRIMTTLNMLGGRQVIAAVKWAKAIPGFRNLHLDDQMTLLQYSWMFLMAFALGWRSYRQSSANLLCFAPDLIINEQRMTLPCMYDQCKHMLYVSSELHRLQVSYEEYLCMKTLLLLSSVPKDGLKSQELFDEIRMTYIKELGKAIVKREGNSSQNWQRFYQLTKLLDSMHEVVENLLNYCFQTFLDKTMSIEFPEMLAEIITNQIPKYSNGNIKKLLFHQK

Experiment [10] shares this target. As to the kind of experiment: qHTS assay for small molecule antagonists of glucocorticoid receptor signaling (AID 588533; active = well fitted inhibition curve with a large enough effect in the signal ratio, with a control signal flat, not every such curve was filed as active; the % refers to the signal ratio; note: % is set by controls: 0 for no effect and ±100 for the full control effect). In outline: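 Antagonist-mode qHTS: compound titrations added to GRE-bla HeLa cells, then dexamethasone 2 nM final; 18 h, 37 C. CCF4 FRET fluorescence normalized to dexamethasone and DMSO; IC50 from Hill fit.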
Experiment [11] has as its target Peroxisome proliferator-activated receptor gamma (Homo sapiens) (UniProt P37231). In words: qHTS assay for small molecule agonists of peroxisome proliferator-activated receptor gamma signaling (AID 588536; active = well fitted curve in the direction sought with a large enough effect in the signal ratio, with a control signal flat, not every such curve was filed as active; the % refers to the signal ratio;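 note: 0% = DMSO basal wells and 100% = rosiglitazone at 2 µM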). An outline of the steps:
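Ratiometric blue/green fluorescence (405 nm excitation; 460 and 530 nm emission) from CCF4-loaded HEK293 reporter cells serves as signal. Exposure to test compounds lasts 16 h at 37 C in medium containing 1% charcoal/dextran-treated serum.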

Experiment [12] shares this target. As to the kind of experiment: qHTS assay for small molecule antagonists of peroxisome proliferator-activated receptor gamma signaling (AID 588537; active = well fitted inhibition curve with a large enough effect in the signal ratio, with a control signal flat, not every such curve was filed as active; the % refers to the signal ratio;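 note: reporter cells co-stimulated with 50 nM rosiglitazone agonist during compound treatment; % of control where 0% means no effect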). In outline:
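Step one: plate 3000 HEK293 UAS-bla cells per well in medium with 1% stripped serum and hold 6-6.5 h at 37 C. Step two: add compound and 50 nM agonist for 16 h. Step three: CCF4 loading, fluorescence read.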

For experiment [13], the target named is Vitamin D3 receptor (Homo sapiens) (UniProt P11473). In words: qHTS assay for small molecule antagonists of vitamin D receptor signaling (AID 588541; calls by dose curve;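 note: receptor activated by calcitriol during compound treatment; series mostly up to about 77 µM; % is set by controls: 0 for no effect and ±100 for the full control effect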). In outline: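 VDR-UAS-bla HEK293T cells in 2% charcoal-stripped FBS were stimulated with 1-alpha,25-dihydroxyvitamin D3 (3 nM final) plus compound for 16 h at 37 C. The beta-lactamase CCF4 readout was normalized to 50 nM agonist and DMSO, and Hill fits gave IC50.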
Vitamin D3 receptor (Homo sapiens), sequence (P11473 whole entry, looked up): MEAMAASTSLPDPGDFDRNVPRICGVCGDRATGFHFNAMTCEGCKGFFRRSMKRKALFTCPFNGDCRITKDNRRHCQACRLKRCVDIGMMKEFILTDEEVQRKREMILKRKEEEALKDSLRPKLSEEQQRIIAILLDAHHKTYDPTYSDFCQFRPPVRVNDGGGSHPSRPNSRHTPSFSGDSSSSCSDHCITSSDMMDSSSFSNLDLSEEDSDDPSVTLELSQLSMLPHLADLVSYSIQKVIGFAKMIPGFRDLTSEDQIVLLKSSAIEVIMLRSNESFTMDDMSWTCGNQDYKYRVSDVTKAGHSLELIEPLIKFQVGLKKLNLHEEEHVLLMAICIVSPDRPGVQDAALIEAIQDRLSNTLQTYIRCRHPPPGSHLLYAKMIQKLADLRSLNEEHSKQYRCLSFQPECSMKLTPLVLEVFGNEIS

For experiment [14] the target is unchanged. As to the kind of experiment: qHTS assay for small molecule agonists of vitamin D receptor signaling (AID 588543; calls by dose curve;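 note: 0% = DMSO basal and 100% = reference agonist control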). An outline of the steps:
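Reporter cells (HEK293T, VDR-UAS-bla) were seeded in medium with 2% charcoal-stripped serum and incubated 5 h, then compounds in concentration series were added for 16 h at 37 °C. Stimulation was scaled between DMSO basal and 50 nM 1α,25-dihydroxyvitamin D3.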

The nature of experiment [15]: Cell Viability - LYMP2-024 (AID 988).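 Note: cells exposed to compound for 24 hr at 37 °C; plate controls were DMSO only for no effect and 92 µM tetraoctylammonium bromide for full effect; nearly all actives have a fitted effect of over 60% in size.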 An outline of the steps:
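Acute toxicity is measured as concentration-dependent loss of intracellular ATP in a human lymphoblastoid line treated 24 hours at 37 C. Luciferase luminescence quantifies ATP; AC50 values come from standard Hill-equation modelling.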

Experiment [16] in a line: qHTS assay for small molecule antagonists of peroxisome proliferator-activated receptor delta signaling (AID 588535; active = well fitted inhibition curve with a large enough effect in the signal ratio, with a control signal flat, not every such curve was filed as active; the % refers to the signal ratio;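 for max response: cells co-treated with a PPAR-delta agonist as stimulator during compound exposure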). To be noted: HEK293T PPARd-UAS-bla, beta-lactamase FRET ratio, 18 h; 460 nm channel. In outline: (§1)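 Cells were seeded at 4000 per well in assay medium containing 2% charcoal/dextran FBS and held 5 hrs at 37 C. Compounds were then added for 18 hrs. CCF4 substrate was applied for 2 hrs at room temperature before fluorescence reading.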

Experiment [17] addresses Peroxisome proliferator-activated receptor delta (Homo sapiens) (UniProt Q03181). The description is as above. An outline of the steps:
as §1

Experiment [18] has as its target Androgen receptor (Homo sapiens) (UniProt P10275). As to the kind of experiment: qHTS assay for small molecule agonists of androgen receptor signaling (AID 588515; active = well fitted curve in the direction sought with a large enough effect in the signal ratio, with a control signal flat; the % refers to the signal ratio; note: % is set by controls: 0 for no effect and ±100 for the full control effect). The settings on record: AR-UAS-bla HEK293, beta-lactamase ratio, agonist 16 h; stronger effect = higher value. In outline:
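EC50 and efficacy came from Hill fits of titrations (up to 92 uM) normalized to 30 nM R1881 as 100% and DMSO as 0%. Compound exposure was 16 h at 37 C on AR-UAS-bla HEK293 cells, with a 405/460/530 nm CCF4 fluorescence read.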

Experiment [19] has as its target Bile acid receptor (Homo sapiens) (UniProt Q96RI1). In words: qHTS assay for small molecule antagonists of farnesoid X receptor signaling (AID 588526; calls by dose curve; note: % is set by controls: 0 for no effect and ±100 for the full control effect). In outline: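 Antagonist mode: titrated compounds tested against chenodeoxycholic acid stimulation (normalized to 50 uM CDCA and DMSO) in GeneBLAzer HEK293T cells for 16 h. Beta-lactamase read by CCF4 fluorescence; IC50 from Hill fits.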

Inconclusive results are not listed. Active and inactive are the calls of the source. Unless noted, calls come from the whole dose curve; as a rule, active = well fitted cell-killing curve with a large enough effect; inconclusive = small, poorly fitted or top-dose-only effect; inactive = flat fitted curve, though single readings scatter.

Estrogen receptor (Homo sapiens), sequence (P03372 whole entry, looked up): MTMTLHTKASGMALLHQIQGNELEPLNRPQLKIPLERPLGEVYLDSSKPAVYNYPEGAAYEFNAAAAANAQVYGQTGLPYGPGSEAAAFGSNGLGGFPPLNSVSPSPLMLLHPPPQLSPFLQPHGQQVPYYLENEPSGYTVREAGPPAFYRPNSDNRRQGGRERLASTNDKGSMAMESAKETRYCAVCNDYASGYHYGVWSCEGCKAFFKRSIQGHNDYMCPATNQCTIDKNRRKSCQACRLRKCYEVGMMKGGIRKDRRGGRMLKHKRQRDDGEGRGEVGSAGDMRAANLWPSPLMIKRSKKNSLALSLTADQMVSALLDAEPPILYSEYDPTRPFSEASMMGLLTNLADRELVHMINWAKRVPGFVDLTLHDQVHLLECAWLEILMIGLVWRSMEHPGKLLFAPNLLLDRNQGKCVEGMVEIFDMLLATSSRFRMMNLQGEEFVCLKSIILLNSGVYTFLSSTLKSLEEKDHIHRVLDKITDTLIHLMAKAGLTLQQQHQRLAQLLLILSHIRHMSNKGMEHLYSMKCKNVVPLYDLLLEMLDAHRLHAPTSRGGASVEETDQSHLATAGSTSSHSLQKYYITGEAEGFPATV
Peroxisome proliferator-activated receptor delta (Homo sapiens), sequence (Q03181 whole entry, looked up): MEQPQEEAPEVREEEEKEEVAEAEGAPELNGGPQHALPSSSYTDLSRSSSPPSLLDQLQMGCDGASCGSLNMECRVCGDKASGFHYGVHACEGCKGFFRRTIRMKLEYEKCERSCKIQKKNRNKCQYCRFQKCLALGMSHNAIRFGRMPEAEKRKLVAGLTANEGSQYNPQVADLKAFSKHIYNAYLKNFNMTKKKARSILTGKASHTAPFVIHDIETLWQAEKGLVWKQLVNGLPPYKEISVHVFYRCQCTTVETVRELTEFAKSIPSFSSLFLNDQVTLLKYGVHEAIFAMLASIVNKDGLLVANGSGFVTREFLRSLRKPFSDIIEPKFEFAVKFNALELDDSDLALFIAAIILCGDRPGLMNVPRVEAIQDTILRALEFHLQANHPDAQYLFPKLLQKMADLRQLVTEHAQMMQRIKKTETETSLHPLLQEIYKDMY
Peroxisome proliferator-activated receptor gamma (Homo sapiens), sequence (P37231 whole entry, looked up): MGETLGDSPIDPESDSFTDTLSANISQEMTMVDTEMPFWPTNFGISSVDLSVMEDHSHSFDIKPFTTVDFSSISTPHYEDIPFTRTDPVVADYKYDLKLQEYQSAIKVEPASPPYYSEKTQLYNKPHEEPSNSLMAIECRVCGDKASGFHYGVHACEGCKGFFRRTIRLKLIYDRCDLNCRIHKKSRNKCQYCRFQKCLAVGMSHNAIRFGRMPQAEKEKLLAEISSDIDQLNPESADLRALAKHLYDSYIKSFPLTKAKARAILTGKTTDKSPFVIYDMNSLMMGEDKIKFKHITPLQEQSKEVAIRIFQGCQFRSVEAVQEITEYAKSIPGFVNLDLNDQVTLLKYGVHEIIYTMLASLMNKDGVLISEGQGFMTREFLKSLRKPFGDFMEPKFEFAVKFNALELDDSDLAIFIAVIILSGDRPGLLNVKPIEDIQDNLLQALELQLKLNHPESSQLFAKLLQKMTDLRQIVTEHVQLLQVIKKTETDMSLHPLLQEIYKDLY
Androgen receptor (Homo sapiens), sequence (P10275 whole entry, looked up): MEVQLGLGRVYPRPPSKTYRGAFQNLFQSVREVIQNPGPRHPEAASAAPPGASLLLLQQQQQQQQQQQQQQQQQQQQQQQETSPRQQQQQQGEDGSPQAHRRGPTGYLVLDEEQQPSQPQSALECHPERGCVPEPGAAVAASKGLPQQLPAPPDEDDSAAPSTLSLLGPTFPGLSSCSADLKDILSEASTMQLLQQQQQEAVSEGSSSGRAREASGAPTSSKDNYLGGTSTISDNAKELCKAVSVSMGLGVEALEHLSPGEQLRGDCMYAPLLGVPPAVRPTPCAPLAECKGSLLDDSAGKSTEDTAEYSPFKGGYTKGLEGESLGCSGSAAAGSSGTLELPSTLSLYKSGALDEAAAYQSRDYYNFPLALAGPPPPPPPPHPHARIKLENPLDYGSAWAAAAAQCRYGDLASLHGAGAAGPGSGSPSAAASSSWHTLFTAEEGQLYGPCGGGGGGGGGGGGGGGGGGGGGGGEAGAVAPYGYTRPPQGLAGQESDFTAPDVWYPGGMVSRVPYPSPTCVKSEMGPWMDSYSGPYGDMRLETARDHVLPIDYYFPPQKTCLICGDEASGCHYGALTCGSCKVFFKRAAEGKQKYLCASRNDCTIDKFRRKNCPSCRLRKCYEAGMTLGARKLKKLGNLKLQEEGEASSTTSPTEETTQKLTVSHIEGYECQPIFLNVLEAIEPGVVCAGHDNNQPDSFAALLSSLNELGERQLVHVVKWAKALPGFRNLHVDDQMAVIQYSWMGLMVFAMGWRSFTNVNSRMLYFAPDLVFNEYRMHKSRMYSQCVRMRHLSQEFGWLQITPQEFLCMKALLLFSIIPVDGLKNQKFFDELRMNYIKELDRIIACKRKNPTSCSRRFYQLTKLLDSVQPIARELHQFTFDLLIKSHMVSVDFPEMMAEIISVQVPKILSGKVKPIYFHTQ
Bile acid receptor (Homo sapiens), sequence (Q96RI1 whole entry, looked up): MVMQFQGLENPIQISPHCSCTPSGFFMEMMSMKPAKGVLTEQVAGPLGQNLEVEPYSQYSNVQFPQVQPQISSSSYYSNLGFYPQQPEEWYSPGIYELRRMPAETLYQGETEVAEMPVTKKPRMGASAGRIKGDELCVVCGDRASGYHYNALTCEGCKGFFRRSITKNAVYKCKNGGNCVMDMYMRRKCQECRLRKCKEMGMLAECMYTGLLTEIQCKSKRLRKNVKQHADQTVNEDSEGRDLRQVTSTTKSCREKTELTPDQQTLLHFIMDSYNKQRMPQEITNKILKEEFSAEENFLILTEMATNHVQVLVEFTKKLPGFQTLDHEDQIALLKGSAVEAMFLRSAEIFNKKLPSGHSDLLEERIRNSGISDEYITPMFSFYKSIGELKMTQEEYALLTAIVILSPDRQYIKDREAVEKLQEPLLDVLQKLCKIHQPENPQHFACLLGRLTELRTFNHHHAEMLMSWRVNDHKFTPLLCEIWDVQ

Take `OC(CCl)CCl`: the Potency result in experiment [1], in experiment [2], in [4], in [5] and in experiment [8] was “inactive” throughout. In addition, the call in experiment [3], in [6], in [7], in [10], in [11] and in experiment [12] was inactive. In addition, the compound was classed as inactive in experiment [13] and in experiment [14]. In addition, the activation in experiment [9] was 14.2% (inactive).
Turning to `C=C(C)C(=O)OCC(C)O` (stereo not given), the Potency result in [1], in experiment [15], in experiment [4], in experiment [5], in [8] and in experiment [17] was “inactive” each time. Also, the compound was called inactive in experiment [3], in experiment [6], in [7], in [13] and in experiment [14]. For the same compound, the activation in [9] was -4.2% (inactive). In [16], the max response turned out to be 24.5%.
On to `CCOC(=O)OCC`, for which the Potency result in [1], in experiment [2], in [15], in [5] and in [8] was “inactive” each time. For the same compound, the result in [3], in [6], in [7], in experiment [10], in [11] and in experiment [12] was inactive. Moreover, the compound was called inactive in experiment [13] and in [14]. Further, the activation in experiment [9] was -5.65% (inactive).
With `Fc1ccccc1`, the Potency result in [1], in [2], in experiment [5] and in experiment [8] was “inactive” each time. Besides, the compound was called inactive in experiment [3], in experiment [6], in experiment [7], in experiment [10] and in experiment [13]. For the same compound, the activation in experiment [9] is 1.06% (inactive). The max response in [16] is 0.384%.
On to `Nc1ccc([N+](=O)[O-])c(N)c1`, for which the Potency result in [1], in experiment [2], in experiment [15], in experiment [4], in [5] and in [8] was “inactive” in each case. In addition, the compound was called inactive in experiment [3], in experiment [6], in [7], in experiment [10], in [11] and in [12]. Moreover, the compound was called inactive in experiment [13] and in [14]. Further, in experiment [9], the activation is -8.8% (inactive).
On to `CC(C)(C)c1ccc(OCC2CO2)cc1` (stereo not given), for which the Potency entry in [1], in experiment [2], in experiment [15], in experiment [4], in [5] and in experiment [8] was “inactive” each time. Besides, the outcome in [3], in experiment [6], in [7], in experiment [13] and in experiment [14] was inactive. In [9], the activation was -4.85% (inactive). Besides, the max response in experiment [16] was 18.6%.
For the compound `C=CCCC`, the Potency result in experiment [1], in experiment [2], in experiment [15], in experiment [4], in [5] and in experiment [8] was “inactive” throughout. Further, in experiment [17], the Potency entry was “inactive”. Also, the result in experiment [6], in [7], in experiment [10], in experiment [13] and in [14] was inactive. For the same compound, in experiment [9], the activation is 5.54% (inactive). In addition, in experiment [16], the max response is 0.0312%.
Consider `CC(C)N=C=NC(C)C`, for which the Potency result in experiment [1], in experiment [2], in experiment [4], in experiment [5] and in experiment [8] was “inactive” throughout. Besides, the compound was called inactive in experiment [3], in [6], in experiment [7], in experiment [10], in [11] and in experiment [12]. The call in experiment [13] and in [14] was inactive. Besides, the activation in experiment [9] was 4.13% (inactive).
With `C=CC(=O)NC(C)C`, the Potency entry in experiment [1], in experiment [2], in experiment [15], in [4], in experiment [5] and in experiment [8] was “inactive” throughout. Also, the outcome in [3], in experiment [6], in experiment [7], in experiment [10], in experiment [11] and in [12] was inactive. Also, the outcome in [13] and in experiment [14] was inactive. Further, the activation in experiment [9] is 2.34% (inactive). In [16], the max response was -15.9%.
In the case of `ICCc1ccccc1`, the Potency result in experiment [1], in [2], in experiment [15], in experiment [4], in experiment [5] and in experiment [8] was “inactive” throughout. In addition, in experiment [17], the Potency result was “inactive”. Besides, the call in experiment [3], in [6], in experiment [7], in experiment [11], in experiment [13] and in experiment [14] was inactive. Further, the activation in [9] is -2.34% (inactive). Further, the max response in [16] amounted to 13.6%.
Regarding `Cc1ccc2ncccc2c1`, the Potency entry in [1], in [2], in experiment [15], in [4], in experiment [5] and in [17] was “inactive” throughout. Besides, the compound was classed as inactive in experiment [3], in experiment [6], in experiment [7], in [10] and in [11]. For the same compound, in [9], the activation was 6.61% (inactive). Also, the max response in [16] is 20.6%.
For `OCCO`, the Potency result in [1], in [2], in experiment [15], in experiment [4] and in experiment [5] was “inactive” throughout. Moreover, the outcome in experiment [3], in [6], in experiment [7], in experiment [19], in experiment [11] and in [13] was inactive. For the same compound, the result in experiment [14] was inactive. Further, the activation in experiment [18] was -10.8% (inactive).
